Laboratory results: PubChem BioAssay (Tox21)
Records with an inconclusive call do not appear. Activity calls are given as the source filed them. Unless noted, calls follow the shape of the dose curve; as a rule, active = well fitted curve in the direction sought with a large enough effect in the repeat runs; inconclusive = weak or mixed curves; inactive = no such curve, though single readings can be large; an effect the other way counts as inactive or inconclusive.

Experiments:
[1] = qHTS assay to identify small molecule agonists of the peroxisome proliferator-activated receptor delta (PPARd) signaling pathway - cell viability counter screen (AID 743211); also: nearly all actives have a fitted effect of over 55% in size
Summary of the method: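 Viability of GeneBLAzer PPARd UAS-bla HEK293H cells was assessed after 17 h compound incubation at 37C, using CellTiter-Glo reagent added after the reporter read and luminescence recorded 30 min later.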

[2] = qHTS assay to identify small molecule antagonists of the peroxisome proliferator-activated receptor delta (PPARd) signaling pathway - cell viability counter screen (AID 743213); also: nearly all actives have a fitted effect of over 50% in size
Summary of the method: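 HEK293H cells with the PPARd UAS-bla reporter, co-treated 17 h at 37 C with compounds and L165041 (300 nM final), were lysed with CellTiter-Glo. Luminescence indicated viable cell content.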

[3] = qHTS assay to identify small molecule agonists of the farnesoid-X-receptor (FXR) signaling pathway - cell viability counter screen (AID 743218); also: nearly all actives have a fitted effect of over 45% in size
Summary of the method: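 Readout: CellTiter-Glo luminescence, 30 min RT, multiplexed after the FXR-bla FRET reading. HEK 293T FXR-UAS-bla cells received compound 5 h post-plating and were incubated 16 h at 37 C.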

[4] = biological target: Bile acid receptor (Homo sapiens) (UniProt Q96RI1); experiment: qHTS assay to identify small molecule agonists of the farnesoid-X-receptor (FXR) signaling pathway (AID 743220; active = well fitted activation curve with a large enough effect in the signal ratio in the repeat runs, not every such curve was filed as active; the % refers to the signal ratio)
Bile acid receptor (Homo sapiens), sequence (Q96RI1 whole entry, looked up): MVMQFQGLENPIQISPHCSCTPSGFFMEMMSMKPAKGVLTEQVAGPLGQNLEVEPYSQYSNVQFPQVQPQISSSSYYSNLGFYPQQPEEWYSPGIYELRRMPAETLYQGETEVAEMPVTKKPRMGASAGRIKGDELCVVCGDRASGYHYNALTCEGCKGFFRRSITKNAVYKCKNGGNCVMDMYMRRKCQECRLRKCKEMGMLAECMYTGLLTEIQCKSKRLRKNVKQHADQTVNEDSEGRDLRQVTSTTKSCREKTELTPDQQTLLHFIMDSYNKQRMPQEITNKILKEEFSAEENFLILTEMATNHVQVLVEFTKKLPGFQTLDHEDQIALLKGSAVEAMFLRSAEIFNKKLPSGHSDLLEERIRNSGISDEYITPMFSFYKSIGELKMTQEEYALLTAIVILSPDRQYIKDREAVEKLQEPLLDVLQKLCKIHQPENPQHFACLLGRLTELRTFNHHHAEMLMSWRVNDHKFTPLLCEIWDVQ
Summary of the method: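 FXR-UAS-bla HEK 293T cells carrying a UAS-driven beta-lactamase reporter were plated for 5 h at 37C/5% CO2, then exposed to DMSO-dissolved Tox21 10K compounds for 16 h at 37C. A LiveBLAzer B/G FRET substrate was loaded for 2 h at room temperature before fluorescence reading.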

[5] = qHTS assay to identify small molecule antagonists of the farnesoid-X-receptor (FXR) signaling pathway - cell viability counter screen (AID 743221; active = well fitted cell-killing curve with a large enough effect in the repeat runs, not every such curve was filed as active; also: nearly all actives have a fitted effect of over 50% in size)
Summary of the method: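 Quantitative HTS of the Tox21 10K library run in parallel with the beta-lactamase reporter read. HEK 293T cells carrying a UAS-driven bla reporter got compound and 50 uM CDCA (final) for 16 h; ATP-based luminescence followed.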

[6] = biological target: Vitamin D3 receptor (Homo sapiens) (UniProt P11473); experiment: qHTS assay to identify small molecule agonists of the vitamin D receptor (VDR) signaling pathway (AID 743222; calls by dose curve)
Vitamin D3 receptor (Homo sapiens), sequence (P11473 whole entry, looked up): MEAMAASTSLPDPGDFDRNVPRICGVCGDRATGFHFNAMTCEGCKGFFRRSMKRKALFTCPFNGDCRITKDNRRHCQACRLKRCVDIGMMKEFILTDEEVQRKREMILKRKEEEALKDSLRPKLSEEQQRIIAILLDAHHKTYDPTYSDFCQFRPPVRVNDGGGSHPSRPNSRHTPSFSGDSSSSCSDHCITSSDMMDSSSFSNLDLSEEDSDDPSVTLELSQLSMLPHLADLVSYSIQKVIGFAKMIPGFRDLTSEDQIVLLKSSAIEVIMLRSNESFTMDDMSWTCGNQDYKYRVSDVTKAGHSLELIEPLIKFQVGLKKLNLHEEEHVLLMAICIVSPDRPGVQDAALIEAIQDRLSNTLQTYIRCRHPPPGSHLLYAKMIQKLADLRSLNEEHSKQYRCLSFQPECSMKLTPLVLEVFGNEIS
Summary of the method: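 Following 4 h attachment at 37C, VDR-bla cells (2,000 per well) received DMSO-dissolved compounds or controls. After 16 h incubation, LiveBLAzer B/G FRET substrate was added and fluorescence read 2 h later at room temperature.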

[7] = biological target: Vitamin D3 receptor (Homo sapiens) (UniProt P11473); experiment: qHTS assay to identify small molecule antagonists of the vitamin D receptor (VDR) signaling pathway (AID 743223; active = well fitted inhibition curve with a large enough effect in the signal ratio in the repeat runs, not every such curve was filed as active; the % refers to the signal ratio)
Summary of the method: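 Fluorescence from LiveBLAzer B/G FRET substrate, read after 2 h at room temperature, reflects beta-lactamase reporter activity in VDR-bla cells treated 16 h at 37C with compounds and agonist 1alpha,25-dihydroxyvitamin D3 (3 nM final).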

[8] = biological target: Peroxisome proliferator-activated receptor delta (Homo sapiens) (UniProt Q03181); experiment: qHTS assay to identify small molecule antagonists of the peroxisome proliferator-activated receptor delta (PPARd) signaling pathway (AID 743215; active = well fitted inhibition curve with a large enough effect in the signal ratio in the repeat runs, not every such curve was filed as active; the % refers to the signal ratio;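 also: cells stimulated with agonist L165041 at 300 nM final during compound exposure; series mostly up to about 62 µM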)
Peroxisome proliferator-activated receptor delta (Homo sapiens), sequence (Q03181 whole entry, looked up): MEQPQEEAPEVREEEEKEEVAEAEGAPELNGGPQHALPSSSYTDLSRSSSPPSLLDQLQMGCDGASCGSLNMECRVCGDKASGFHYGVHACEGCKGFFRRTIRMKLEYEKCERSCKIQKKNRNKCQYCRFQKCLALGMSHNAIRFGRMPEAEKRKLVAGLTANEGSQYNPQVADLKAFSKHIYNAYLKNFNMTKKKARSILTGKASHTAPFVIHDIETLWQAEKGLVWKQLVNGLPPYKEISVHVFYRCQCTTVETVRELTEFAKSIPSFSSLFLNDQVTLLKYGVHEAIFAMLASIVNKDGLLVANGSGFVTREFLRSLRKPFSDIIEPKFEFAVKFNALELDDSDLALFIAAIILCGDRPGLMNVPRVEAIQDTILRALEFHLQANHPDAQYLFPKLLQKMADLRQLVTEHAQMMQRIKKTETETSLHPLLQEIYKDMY
Summary of the method: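 Fluorescence from cleaved LiveBLAzer B/G FRET substrate (2 h, room temperature) reports PPARd-driven beta-lactamase in HEK293H UAS-bla cells. Cells had been treated 17 h at 37 C with compound plus 300 nM final L165041.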

Measured: Potency

OCCCCO
not listed: [8]
inactive: all other assays above

NNc1ccccc1
inactive: [1] | [2] | [3]

COC(C)(C)CCCC(C)C/C=C/C(C)=C/C(=O)OC(C)C (configuration not stated)
inactive: [1] | [2] | [3] | [5]

CCSC(=O)N1CCCCCC1
not listed: [4]
inactive: all other assays above

CNC(=O)O/N=C(\SC)C(=O)N(C)C
not listed: [4]
inactive: all other assays above

Nc1ccc([As](=O)(O)O)cc1
inactive: [1] | [2] | [8] | [3] | [6]

N#Cc1ccccn1
inactive: [1] | [2] | [3]

C=CC#N
not listed: [4] | [8]
inactive: all other assays above

Cc1ccc(N=C=O)cc1N=C=O
inactive: [1] | [2] | [3] | [6] | [7]

O=[N+]([O-])c1ccc(Cl)cc1
not listed: [4] | [8]
inactive: all other assays above

O=C(O)c1cc(Oc2ccc(C(F)(F)F)cc2Cl)ccc1[N+](=O)[O-]
inactive: [1] | [2] | [3]

CNC(=O)O/N=C/C(C)(C)SC
inactive: [1] | [8] | [3] | [4] | [5]

Nc1ccc(N)cc1
not listed: [5] | [8]
inactive: all other assays above

C/C=C/c1ccc2c(c1)OCO2
not listed: [4] | [8]
inactive: all other assays above

O=P1(NCCCl)OCCCN1CCCl (configuration not stated)
inactive: [1] | [2] | [3] | [5]

Oc1ccc(Cl)cc1
inactive: [1] | [2] | [3] | [6] | [7]

CNC(=O)O/N=C/C(C)(C)S(C)(=O)=O
inactive: [1] | [2] | [3] | [5]

C=C(C)C(=O)OCC(CC)CCCC (configuration not stated)
inactive: [1] | [2] | [3] | [6] | [7]

O=C(O)C(Br)Br
not listed: [5] | [8]
inactive: all other assays above

CCCCCCCCCCCCCCCCCC(=O)O
inactive: [1] | [2] | [3] | [5]

O=S(=O)(O)OOS(=O)(=O)O
not listed: [4]
inactive: all other assays above

Cc1ccc(N)cc1
inactive: [1] | [2] | [3] | [5]

C=CC(=O)OCC(CC)CCCC (configuration not stated)
inactive: [1] | [2] | [3] | [6]

COS(=O)(=O)OC
not listed: [4] | [5]
inactive: all other assays above

CNCC(O)c1ccc(O)cc1 (configuration not stated)
not listed: [5] | [8]
inactive: all other assays above

c1ccc2c(c1)CCCC2
not listed: [8]
inactive: all other assays above

ClC(Cl)c1ccccc1
not listed: [4]
inactive: all other assays above

CC(C)c1cccc(C(C)C)c1O
not listed: [4]
inactive: all other assays above

C[C@]12CC[C@H](O)CC1=CC[C@@H]1[C@@H]2CC[C@]2(C)C(=O)CC[C@@H]12
inactive: [1] | [2] | [3]
